Data as given in PMC5540273 (PLoS ONE, 2017).

Tests used:
Conditions in all cases: concentration: 1 μM, replicates: in singlicate; n = 1
AAK1 = system: AAK1
ABL1-nonphosphorylated = system: ABL1-nonphosphorylated
ABL1-phosphorylated = system: ABL1-phosphorylated
ABL2 = system: ABL2
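Note: KINOMEscan kinase panel screen.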

| SMILES | %Inh (AAK1) | %Inh (ABL1-nonphosphorylated) | %Inh (ABL1-phosphorylated) | %Inh (ABL2) |
| --- | --- | --- | --- | --- |
| CC(C)(C)c1ccc(C(=O)Nc2cn3cc(-c4ccccc4)ccc3n2)cc1 | 0% | 74% | 55% | 21% |
| Cc1nnc(-c2ccc(C)c(-c3ccc(C(=O)O)cc3)c2)o1 [GW608005] | 0% | 0% | 0% | 0% |
| COc1cc(Nc2ccnc3ccc(C(F)(F)F)cc23)cc(OC)c1OC [GW577382] | 8% | 27% | 19% | 28% |
| Cc1ccc(Oc2ccc(Nc3ncnc4cc[nH]c34)cc2C)cn1 | 0% | 19% | 0% | 0% |
| Nc1nccc2scc(-c3ccc4c(c3)CCN4C(=O)Cc3ccccc3)c12 [GSK2576924] | 8% | 0% | 0% | 1% |
| COc1cc2ncn(-c3cc(OCc4ccc(S(C)(=O)=O)cc4)c(C(N)=O)s3)c2cc1OC [GW869979] | 0% | 0% | 13% | 14% |
| COc1ccc(-n2cnc3c(N)ncnc32)cc1 [SKF-97236] | 15% | 28% | 1% | 10% |
| Cc1c(Cn2c(C)nn3c(=O)cc(N4CCO[C@H](C)C4)nc23)cccc1C(F)(F)F [GSK2373690] | 0% | 0% | 2% | 24% |
| CCC(=O)c1c(-c2ccccc2)c2cc(Cl)ccc2c(=O)n1Cc1cc(S(C)(=O)=O)n(CC(F)F)n1 | 0% | 23% | 2% | 0% |
| Cc1ccc(-c2ccc3c(ccc4sc5c(c43)NC[C@@H](C)N=C5N(C)C)n2)cn1 | 0% | 0% | 0% | 0% |
| Fc1cccc(CSc2nnc(-c3ccc4c(c3)CCO4)o2)c1 | 25% | 20% | 7% | 22% |
| Nc1n[nH]c2nnc(-c3ccccc3)c(-c3ccccc3)c12 [GW554060] | 0% | 0% | 0% | 9% |
| CCC(=O)c1c(-c2ccccc2)c2cc(Cl)ccc2c(=O)n1Cc1cc(S(C)(=O)=O)n(CCC(C)(C)O)n1 | 25% | 6% | 3% | 9% |
| Cn1c(=O)c(F)c(Nc2ccc(I)cc2F)c2c(=O)n(OC[C@H](O)CO)cnc21 | 10% | 54% | 41% | 3% |
| COc1cc2nccc(Nc3cccc(Oc4ccccc4)c3)c2cc1OC.Cl [GW284543] | 0% | 0% | 0% | 15% |
| CCS(=O)c1ccc(-c2coc3ccc(-c4nnc(C)o4)cc23)cc1 (stereo not drawn) | 0% | 27% | 0% | 0% |
| COc1cc2ncn(-c3cc(OCc4ccncc4)c(C(N)=O)s3)c2cc1OC [GSK336313] | 58% | 0% | 7% | 0% |
| COc1cc2ncn(-c3cc(OCCCc4ccccc4)c(C(N)=O)s3)c2cc1OC [GSK205189] | 35% | 0% | 0% | 5% |
| CN1C(=O)C(Nc2ccccc2)=C(c2ccccc2)C1=O [SB-300079] | 0% | 0% | 6% | 0% |
| Cl.NS(=O)(=O)c1cccc(Nc2cc(-c3ccc(F)cc3)n[nH]2)c1 [GW824645] | 9% | 5% | 24% | 0% |
| Cc1nc(N(C)[C@H]2CN(C(=O)CC#N)CC[C@H]2C)c2cc[nH]c2n1 | 0% | 1% | 2% | 1% |
| COc1cc2ncn(-c3cc(OCc4ccncc4Br)c(C(N)=O)s3)c2cc1OC [GW854278] | 17% | 15% | 0% | 5% |
| CCn1c(-c2ccoc2)nc2cnccc21 [SB-733887] | 1% | 1% | 17% | 10% |
| CCCC(=O)Nc1n[nH]c2ncc(-c3cccc4ccccc34)cc12 [SB-642057] | 27% | 0% | 27% | 11% |
